Screening results: PubChem BioAssay, several laboratories
Hits are enriched below; roughly 4.6% of the tested compounds scored in any of these assays.
FAS TE block = inhibitors of human fatty acid synthase thioesterase domain. P49327. recombinant FAS-TE, OMFH fluorogenic substrate, fluorescence endpoint. inhibition, % at 15 µM. 360,000 compounds, 0.67% hits. AID 602261;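 active = compounds whose normalised, plate-corrected inhibition of enzyme fluorescence in the single-dose primary screen is 50% or more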
proKLK7 act = activates the human kallikrein-7 zymogen; activation, % at 7 µM; 370,000 compounds, 0.9% hits; AID 652039; purified proKLK7, EDANS-DABCYL substrate fluorescence; 100% is mature enzyme control, 0% vehicle;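 active = activation above the mean of all tested compounds plus 3 SD, computed per campaign excluding outliers beyond control limits, cut at about 13% in these data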
GRIN3A LBD mod = modulates the human NR3A ligand-binding domain; NR3A LBD differential scanning fluorimetry, Tm shift; 0% = protein alone, 100% = glycine-bound protein; Tm shift relative to glycine control, % at 25 µM; 340,000 compounds, 2.5% hits; AID 1259313;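 active = melting temperature shift of at least 10% of the positive control shift, at one fixed dose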
ADAM17 inh = inhibitors of human ADAM17 | P78536 | inhibition, % at 6.95 µM | 370,000 compounds, 0.83% hits | recombinant ADAM17, EDANS/DABCYL FRET peptide cleavage;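 active = inhibition above the mean of compounds lying between control limits plus 3 SD, set per campaign, cut at about 8.5% in these data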
ADAM10 inh = inhibits human ADAM10; 370,000 compounds, 0.62% hits; inhibition, % at 7 µM; AID 720582; recombinant ADAM10, EDANS/DABCYL FRET peptide cleavage, 3 h;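 active = inhibition above a per-campaign cutoff equal to the mean of compounds falling between control-based bounds plus 3 SD, cut at about 20% in these data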
Target sequence (O14672 214-748 limits assumed): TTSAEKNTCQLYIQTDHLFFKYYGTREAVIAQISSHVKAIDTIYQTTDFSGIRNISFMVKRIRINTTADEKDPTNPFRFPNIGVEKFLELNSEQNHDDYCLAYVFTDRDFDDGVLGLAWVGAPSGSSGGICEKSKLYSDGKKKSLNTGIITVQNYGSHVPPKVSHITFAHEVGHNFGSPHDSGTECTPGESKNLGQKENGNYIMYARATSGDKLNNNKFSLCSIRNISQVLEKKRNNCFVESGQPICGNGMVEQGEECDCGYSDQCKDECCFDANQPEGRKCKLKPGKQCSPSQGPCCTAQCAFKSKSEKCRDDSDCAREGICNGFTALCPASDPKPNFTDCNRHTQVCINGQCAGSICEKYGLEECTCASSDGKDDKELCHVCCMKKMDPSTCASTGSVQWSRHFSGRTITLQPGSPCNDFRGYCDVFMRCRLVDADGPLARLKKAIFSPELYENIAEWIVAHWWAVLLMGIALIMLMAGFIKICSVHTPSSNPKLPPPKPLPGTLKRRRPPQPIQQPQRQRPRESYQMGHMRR
A number is an active result; - = inactive; . = not tested or not shown.

SMILES	FAS TE block	proKLK7 act	GRIN3A LBD mod	ADAM17 inh	ADAM10 inh
CC(C)Oc1ccc(C(=O)Nc2ccc(N3CCCC3)cc2)cc1	-	.	-	.	.
O=C(Nc1cccc(O)c1)c1cccc(C(=O)Nc2cccc(O)c2)c1	-	-	33.6	-	-
CCCC1CCC2(CCCN2CCOC(=S)Nc2cccc(Cl)c2)CC1 (stereo unspecified)	.	.	.	-	-
COC[C@H]1CCCN1c1cccc2c1S(=O)(=O)N(C1CC1)CCCO2	.	-	.	-	-
Cc1ccc2[nH]c(O)c(N=NC(=O)CCc3ccccc3)c2c1Br	-	-	17	-	-
COc1ccc(NC(=O)CCNS(=O)(=O)c2cccc3nonc23)cc1Cl	-	-	18	-	-
COc1ccc(C2CC(c3cccc(Br)c3)=NN2c2ccc(S(N)(=O)=O)cc2)cc1 (stereo unspecified)	-	-	27	-	-
CCCCOc1cccc(-c2cc(C(=O)NNC(=S)NCC)c3ccccc3n2)c1	74	-	11	-	-
O=C(Nc1ccc(O)cc1)c1c(O)c2c([nH]c1=O)CCCC2	-	-	15	-	-
CCOc1ccc(NC(=O)c2ccc(NC(=O)c3ccc(NC(N)=O)cc3)cc2)cc1	-	-	27	-	-
Cc1cc(N2CCN(CC(C)(C)O)C[C@@H]2C)ccc1N1CCN(CC(C)(C)O)[C@H](C)C1	.	-	.	-	-
Cn1cnc([N+](=O)[O-])c1S(=O)(=O)Oc1cccc2ccccc12	66	-	-	-	-
Cc1nnsc1SCCNC(=O)Nc1ccc(Cl)cc1	-	-	28	-	-
O=C(CSc1nnc(NC(=O)c2ccco2)s1)Nc1cccc(F)c1	-	-	28	-	-
O=C(NNC(=O)c1cc2cc(Br)ccc2oc1=O)c1ccc(O)cc1O	-	-	17	-	-
COc1ccc(-c2cn3cccnc3n2)cc1NC(=O)C(C)Oc1ccccc1 (stereo unspecified)	-	-	-	-	-
CCOc1cccc(-c2c(C(=O)N/N=C/c3ccc(Br)cc3)nnn2-c2nonc2N)c1	-	-	16.9	-	-
O=C(Nc1ccc(S(=O)(=O)N2CCOCC2)cc1)c1cccc([N+](=O)[O-])c1	-	-	-	-	-
COc1ccc(CCC(=O)Nc2ccc(S(=O)(=O)N3CCOCC3)cc2)cc1	-	-	20	-	-
CCOC(=O)c1ccccc1NC(=O)COC(=O)CSCC(=O)Nc1cc(C)on1	-	-	-	-	-
O=C(CN1CCCC1)Nc1ccc(NC(=O)Nc2ccccc2Cl)cc1	-	-	-	-	-
CS(=O)(=O)c1ccc2nc(NC(=O)c3cccc(NS(=O)(=O)c4ccc(F)c(F)c4)c3)sc2c1	-	-	26.1	-	-
O=C(COc1ccc(/C=N/NS(=O)(=O)c2ccccc2)cc1)Nc1cccc(Cl)c1	-	-	16	-	-
COc1cc(/C=N/Nc2nnc3c(n2)[nH]c2ccccc23)ccc1O	-	-	-	-	-
CCN1C(=O)[C@H]2[C@@H](c3ccc(-c4ccccc4)cc3)N[C@@](C)(C(=O)OC)[C@H]2C1=O	-	-	-	-	-
SMILES	FAS TE block	proKLK7 act	GRIN3A LBD mod	ADAM17 inh	ADAM10 inh
COC(=O)[C@]12C[C@H](CC(=O)NCCc3ccccc3OC)C(=O)N(Cc3cccc4ccccc34)C1=C[C@H](C(C)(C)C)O[C@@H]2C	.	-	.	-	-
COc1ccc(Cc2nc3c4c(ncn3n2)Oc2c(ccc3ccccc23)C4c2ccc(OC)c(OC)c2)cc1 (stereo unspecified)	-	-	-	-	-
CCOC(=O)c1cccc(NC(=O)CN(C)S(=O)(=O)c2ccc(Cl)s2)c1	.	-	.	-	-
CCOC(=O)[C@]12CCCC=C1N(CCCOC)C(=O)[C@@H]2CC(=O)N1CCC(c2ccccc2)CC1	.	-	.	-	-
CCn1c(O)c(C=C2N=c3ccccc3=N2)sc1=S	-	-	-	-	-
COc1ccc(/C=C2\SC(=S)NC2=O)cc1OS(=O)(=O)c1ccc(NC(C)=O)cc1	-	-	18	-	-
COC(=O)C1OC(OC2CC[C@]3(C)C(CC[C@@]4(C)[C@@H]3CC=C3[C@@H]5CC(C)(C)CC[C@]5(C(=O)OC5OC(CO)C(O)C(O)C5O)CC[C@]34C)C2(C)C)C(O)C(O)C1O[C@H]1OCC(O)C(O)C1O (stereo partly specified)	-	.	14.6	.	.
O=C(Nc1cccs1)OC1CC2CC1[C@H]1CCCCN1C2 (stereo partly specified)	.	-	.	-	-
CCOc1ccc(NC(=O)CN2CCCN(c3ccc(OC)cc3)CC2)cc1	.	-	.	-	-
O=C(N/N=C/c1cccnc1)c1cccc(NC(=O)c2ccc(Cl)cc2)c1	-	.	16	.	.
Cc1ccc(C)c(NC(=O)CN(C)C(=O)c2cccc(S(=O)(=O)N3CCN(Cc4ccccc4)CC3)c2)c1	-	-	17.4	-	-
CCNC(=O)N(C)c1nncnc1C(=O)NC	-	-	-	-	-
O=C(Nc1ccc([N+](=O)[O-])cc1)Nc1ccc(N2CCOCC2)c2nonc12	-	-	18	-	-
COc1cc(NC(=O)NC2CCCCN(Cc3ccc(Cl)cc3)C2=O)cc(OC)c1 (stereo unspecified)	.	-	.	-	-
O=C(Nc1ccc(Cl)cc1)Nc1ccc(Cl)c(Cl)c1	.	-	16	-	-
COc1ccc2c(c1)OC[C@H]1[C@H]2N2C(=O)c3cc(OC)c(OC)cc3NC(=O)[C@@]2(C)[C@H]1c1ccccc1	91	-	-	-	-
O=C1[C@H]2C[C@@]3(n4ccc5ccccc54)c4ccccc4N(S(=O)(=O)c4ccccc4)[C@H]3N2C(=O)CN1Cc1ccccc1	.	-	.	-	-
CCOC(=O)C1=C[C@@H](C(C)(C)C)N(S(=O)(=O)c2ccc([N+](=O)[O-])cc2)[C@H]1c1ccccc1Cl	.	-	.	-	-
Cc1ccc(C(=O)Cn2c(C)cc(C)c(C#N)c2=O)cc1	-	-	13	-	-
COc1ccccc1NC(=O)CSc1nc(O)cc(=O)n1-c1ccccc1OC	-	-	-	-	20.8
COC(=O)[C@@]12CCCCC3=C1N(CCC3)C(=O)[C@H]2CC(=O)NCCCCc1ccccc1	.	-	.	-	-
CCn1cc(C(=O)N2CCN(Cc3ccc(C)cc3)CC2)c(=O)c2ccc(C)nc21	.	-	.	-	-
CCOC(=O)CN1C(=O)Nc2ccc(Br)cc2C1c1ccccc1 (stereo unspecified)	-	-	-	-	-
O=C1CC(N2CCOCC2)C(=O)N1c1cc(Cl)cc(Cl)c1 (stereo unspecified)	-	-	-	-	-
O=C(Nc1ccc(Nc2ccccc2)cc1)c1ccccc1	.	-	13	-	-
COCCCN1C(=O)[C@H](CC(=O)NCCC(C)C)[C@]2(C(=O)OC)CCCCC=C12	.	-	.	-	-
C#CCOCCOCCOCCNc1nc(N2CCN(C(=O)[C@H]([C@@H](C)CC)n3cc([C@@H](N)CC(C)C)nn3)CC2)nc(N2CCN(C(=O)[C@H](CCCCN)n3cc([C@@H](N)CC(C)C)nn3)CC2)n1	.	.	10	.	.
CCOCC(=O)Nc1cc(-c2cn3cccnc3n2)ccc1C	-	.	-	.	.
COc1ccc(C(=O)Nn2cnnc2)cc1	-	-	-	-	-
